In PubChem BioAssay (NCI):
This is part of a sample that, as a whole, favours compounds with a hit. Of some 83,000 tested, about 20% had one in any assay.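 Assay: single dose, 48 h. Readout: percent growth (0 = no net growth; negative = cell death). Active: <10.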 Values without a mark were called inactive. Activity calls are given as the source filed them.

Test system: UO-31 renal
Assay: NCI-60 one-dose screen, 48 h (100 = growth as untreated, 0 = no growth, -100 = all killed)
Settings: 10 µM unless noted

Structure (SMILES) | growth
CCc1cc2c(cc1Cl)nc1c(=O)[nH]c(=O)nc-1n2CCOCC(C)(C)C | 44.3%
Cc1cc(=O)[nH]c(O)c1C#N | 84.3%
CC1(C)CC[C@]23CC[C@]4(C)[C@H](CC[C@@H]5[C@@]6(C)CC[C@H](NCO)C(C)(C)[C@@H]6CC[C@]54C)[C@H]2[C@H]1OC3 | 73.9%
CC(C)[C@H]1c2[nH]c3ccccc3c2C[C@H]2C(=O)N(CCCCCCC(=O)NO)CC(=O)N12 | 83.2%
Cn1cc(-c2nc(N)nnc2-c2c[nH]c3ccc(Br)cc23)c2cc(F)ccc21 | 58.8%
CCCCCCCCCCCC(=O)NC(C)(C)C(=O)N1CCCC1C(=O)NC(C)(C)C(=O)NC(C)(C)C(=O)N1CCCC1C(=O)NC(C)(C)C(=O)NC(C)(C)C(=O)N1CCCC1C(=O)NC(C)C(=O)NCCC(=O)NC(C)C(=O)NC(C)(C)C(=O)NC(C)(C)C(=O)NC(C)(C)C(=O)NCCC(=O)NC(C)(C)C(=O)NC(C)(C)C(=O)NC(C)(C)C(=O)NC(C)C(=O)NCCC(=O)O (stereo not given) | -99.7% (active)
CN1CCN(c2ccc(Nc3nc(NCCNC(=O)c4ccccc4)c4sccc4n3)cc2)CC1 | 66%
Cc1[nH]c(C(=O)Nc2ccccc2OCc2cccc(C(=O)NCCN)c2)cc1Cl | 92.2%
CCCc1[nH]c(-c2cc(N)ccc2Cl)c2c1C(=O)CCCC2 | 78.3%
O=C(Nc1ccc(N=Cc2c(O)[nH]c3ccccc23)cc1)Nc1ccc(S(=O)(=O)Nc2ncccn2)cc1 | 81.7%
CC1=Cc2ccccc2OC12C=Cc1ccccc1O2 (stereo not given) | 69%
NS(=O)(=O)c1ccc(CCn2c(-c3ccc(C(=O)O)cc3)nc(-c3ccccc3)c2-c2ccccc2)cc1 | 90.8%
COc1ccc(/C=N\NC(=O)c2cnn(CC(O)c3ccccc3)c2N)cc1OCc1ccc(Cl)cc1 (stereo not given) | 87.4%
CNc1sc(S(=O)(=O)NC)nc1S(=O)(=O)c1ccc(C)cc1 | 77.7%
C=C(C)[C@@H]1CC[C@]2(C(=O)N3CCN(C)CC3)CC[C@]3(C)[C@H](CC[C@@H]4[C@@]5(C)CC[C@H](OP(=O)(OCC)OCC)C(C)(C)[C@@H]5CC[C@]43C)[C@@H]12 | 60.8%
NS(=O)(=O)c1ccc(Nc2nc(Nc3ccccc3)nc(N3N=C(c4ccc(Cl)cc4)CC3c3ccc(Cl)cc3)n2)cc1 (stereo not given) | 48.9%
COc1cc(C(C)=C(c2ccc(OCCN(C)C)cc2)c2ccc(OCCN(C)C)cc2)ccc1F | 95.5%
CN1CCN(c2ccc(Nc3nc(NCCCNS(=O)(=O)c4ccc(F)cc4)c4sccc4n3)cc2)CC1 | 64.7%
CCOC(=O)c1c(NC(=O)c2ccc(C(F)(F)F)cc2)sc2c(CN3CCN(C)CC3)c(O)ccc12 | -93.6% (active)
CC(O)c1cccc(/C(N)=N/C(N)=N/c2nc3ccccc3s2)c1 (stereo not given) | 89.2%

Structure (SMILES) | growth
C#Cc1cc(C(=O)Nc2ccc(CNCCN3CCOCC3)c(C(F)(F)F)c2)ccc1C | 72.7%
COc1ccc(/C=N/NC(=O)CSc2nc(-c3cnccn3)cc(-c3cccs3)c2C#N)cc1 | 101%
Cn1cc(-c2nnc(N)nc2-c2c[nH]c3ccc(Br)cc23)c2cc(Br)ccc21 | 84.2%
COc1ccc2[nH]cc(-c3nc(N)nnc3-c3cn(C)c4ccc(Br)cc34)c2c1 | 40.7%
C#CCN(C)CCCOc1ccc(NCc2ccc(C(=O)NO)cc2)cc1Cl | -13.7% (active)
CCN(CC)c1ccc(/C=N/NC(=O)c2ccc(NS(C)(=O)=O)cc2)c(O)c1 | 13.1%
O=C(CCCCCCN1CC(=O)N2[C@@H](c3ccc(Cl)s3)c3[nH]c4ccccc4c3C[C@H]2C1=O)NO | 57.8%
CC1(C)CC[C@]23CC[C@]4(C)[C@H](CC[C@@H]5[C@@]6(C)CC[C@H](N)C(C)(C)[C@@H]6CC[C@]54C)[C@H]2[C@H]1OC3 | 82.7%
Cc1ccc(S(=O)(=O)NCCCNc2nc(Nc3ccc(N4CCN(C)CC4)cc3)nc3ccsc23)cc1 | 50.7%
N#Cc1nc(-c2ccccc2)oc1N1CCC(C2(C(F)(F)F)N=N2)CC1 | 82%
O=C(CCCCCCN1CC(=O)N2[C@@H](c3cccs3)c3[nH]c4ccccc4c3C[C@H]2C1=O)NO | 82.7%
O=C(CCCCCCNC(=O)C(O)(O)C(F)(F)F)Nc1nc2ccccc2s1 | -9.93% (active)
CNC(=O)c1cc(Oc2ccc3c(c2)sc2nc(-c4ccc(N(C)C)cc4)cn23)ccn1 | 33%
CC1=C(C)C(=O)C(Nc2cccc(C)c2)=C(Br)C1=O | 80.2%
CC(=C(c1ccc(OCCCN(C)C)cc1)c1ccc(OCCCN(C)C)cc1)c1ccc(Cl)cc1 | 88.5%
COc1cc(C(=O)c2cc(C(C)=O)c3cccc(C)n23)cc(OC)c1OC | 45.2%
C#Cc1nc(/C=C/CCCCCCC(=O)NO)cs1 | -93.1% (active)
CCCCCc1ccc(S(=O)(=O)Nc2cc(-c3csc(N)n3)ccc2OC)cc1 | 53.5%
CCCc1cc2cc(-n3nc(CC)c4c3CC(C)(C)CC4=O)cc(NC3CCC(O)CC3)c2c(=O)[nH]1 (stereo not given) | 14.1%
Cc1ccc(-c2cc3nc(C(Cl)Cl)nc(-c4ccc(S(=O)(=O)N(C)C)cc4)n3n2)cc1 | 92.1%
